{"source": "the supplement of paper PMC9177965", "data": [{"test_system": "HT29 RNF43 G659fs (RNF43 659mut, CRISPR-edited)", "test": "cell viability activity relative to DMSO (negative = inhibition); higher = more viable cells (less growth inhibition)", "conditions": "5 µM; 96 h", "description": "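Broad Repurposing Library primary screen at a single dose of 5 uM. HT29 sg-Ctrl and HT29 RNF43 G659fs CRISPR-edited isogenic cells were seeded at 2500 cells/well in 384-well plates in duplicate and treated for 96 h. Viability was read by CellTiter-Glo and reported as % activity relative to DMSO, with MG132 as the positive control (negative = growth inhibition).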", "units": {"cell viability activity": "%"}, "values": [{"smiles": "Cc1cccc(/C=N/Nc2cc(N3CCOCC3)n3nc(-c4ccncc4)cc3n2)c1", "cell viability activity": -56.4}, {"smiles": "O=C(NOCC(O)CO)c1cc(Br)c(F)c(F)c1Nc1ccc(I)cc1F", "note": "(stereo not given)", "cell viability activity": -75.8}, {"smiles": "COc1cccc(OCCCN)c1-c1cc(Nc2cnc(C#N)cn2)n[nH]1", "cell viability activity": -78.2}, {"smiles": "Cc1cn([C@H]2C[C@H](N=[N+]=[N-])[C@@H](CO)O2)c(=O)[nH]c1=O", "cell viability activity": -29}, {"smiles": "CC[C@]1(O)C[C@H]2CN(CCc3c([nH]c4ccccc34)[C@@](C(=O)OC)(c3cc4c(cc3OC)N(C=O)[C@H]3[C@@](O)(C(=O)OC)[C@H](OC(C)=O)[C@]5(CC)C=CCN6CC[C@]43[C@@H]65)C2)C1", "cell viability activity": -28.3}, {"smiles": "C[C@H](Oc1ccc(S(C)(=O)=O)cc1C(=O)N1CCN(c2ncc(C(F)(F)F)cc2F)CC1)C(F)(F)F", "cell viability activity": -65.2}, {"smiles": "C=C1CC[C@@H]2[C@](C)(CO)[C@H](O)CC[C@@]2(C)[C@@H]1C/C=C1/C(=O)OC[C@H]1O", "cell viability activity": -27.5}, {"smiles": "CCCCCCCCCCCCCCCC[N+](C)(C)C", "cell viability activity": -84.6}, {"smiles": "CN(C)C(=O)c1cc2cnc(Nc3ccc(N4CCNCC4)cn3)nc2n1C1CCCC1", "cell viability activity": -26}, {"smiles": "CN(C)CCOc1ccc(-c2nc(-c3ccncc3)c(-c3ccc4c(c3)CC/C4=N\\O)[nH]2)cc1", "cell viability activity": -44.3}, {"smiles": "CN1CCN(Cc2ccc(Nc3ncc(Cl)c(Nc4ccccc4S(=O)(=O)N(C)C)n3)cc2)CC1", "cell viability activity": -94.8}, {"smiles": "CCCCc1oc2ccccc2c1C(=O)c1cc(I)c(OCCN(CC)CC)c(I)c1", "cell viability activity": -99.4}, {"smiles": "O=C(O)c1ccccc1-c1c2cc(I)c(=O)c(I)c-2oc2c(I)c(O)c(I)cc12", "cell viability activity": -23}, {"smiles": "CC(C)(C)c1nc(-c2cccc(NS(=O)(=O)c3c(F)cccc3F)c2F)c(-c2ccnc(N)n2)s1", "cell viability activity": -69.4}, {"smiles": "O=[N+]([O-])c1ccc2c(c1)S(=O)(=O)C=C2", "cell viability activity": -95}, {"smiles": "CN(C)C(=S)SC(=S)N(C)C", "cell viability activity": -30.9}, {"smiles": "Cn1cnc2c(F)c(Nc3ccc(Br)cc3Cl)c(C(=O)NOCCO)cc21", "cell viability activity": -71.6}, {"smiles": "CC(C)C[C@H](NC(=O)[C@H](CCc1ccccc1)NC(=O)CN1CCOCC1)C(=O)N[C@@H](Cc1ccccc1)C(=O)N[C@@H](CC(C)C)C(=O)[C@@]1(C)CO1", "cell viability activity": -97.1}, {"smiles": "Clc1ccccc1CNCC1CCC(CNCc2ccccc2Cl)CC1", "note": "(stereo not given)", "cell viability activity": -26.3}, {"smiles": "CN1CCN(S(=O)(=O)c2ccc(-c3cnc(N)c(C(=O)Nc4cccnc4)n3)cc2)CC1", "cell viability activity": -46.3}, {"smiles": "COc1cc(F)c(F)c(Nc2ccc(I)cc2F)c1NS(=O)(=O)C1(C[C@H](O)CO)CC1", "cell viability activity": -74.1}, {"smiles": "C[C@]1(O)C[C@@H](c2nc(-c3ccc4ccc(-c5ccccc5)nc4c3)c3c(N)nccn32)C1", "cell viability activity": -32.5}, {"smiles": "COC(=O)[C@H]1[C@H]2C[C@@H]3c4[nH]c5cc(OC)ccc5c4CCN3C[C@H]2C[C@@H](OC(=O)c2cc(OC)c(OC)c(OC)c2)[C@@H]1OC", "cell viability activity": -26.1}, {"smiles": "CN(Cc1cnc2nc(N)nc(N)c2n1)c1ccc(C(=O)N[C@@H](CCC(=O)O)C(=O)O)cc1", "cell viability activity": -67.9}, {"smiles": "COc1cc2c(Nc3ccc(Cl)c(Cl)c3F)ncnc2cc1OC[C@@H]1C[C@@H]2CN(C)C[C@@H]2C1", "cell viability activity": -90.6}, {"smiles": "O=C(Nc1ccncc1)Nc1ccc(-c2nc(N3CCOCC3)nc(N3C4CCC3COC4)n2)cc1", "cell viability activity": -64.5}, {"smiles": "CN(NC(=O)CC(=O)NN(C)C(=S)c1ccccc1)C(=S)c1ccccc1", "cell viability activity": -30.6}, {"smiles": "CCCCCC(O)c1cccc(OCc2ccc3ccccc3n2)c1", "note": "(stereo not given)", "cell viability activity": -71.3}, {"smiles": "CO[C@@H](C)Cn1c(=O)n(C)c2cnc3ccc(-c4cncc(C(C)(C)O)c4)cc3c21", "cell viability activity": -81.7}, {"smiles": "COc1ccc2[nH]c(C(=O)c3ccccc3)cc2c1", "cell viability activity": -61.7}, {"smiles": "COc1c(OCCCN2CCOCC2)ccc2c3n(c(=NC(=O)c4cnc(N)nc4)nc12)CCN3", "cell viability activity": -59.6}, {"smiles": "CCCCc1ccc2[nH]c(NC(=O)OC)nc2c1", "cell viability activity": -66.1}, {"smiles": "CC(NCCC(c1ccccc1)c1ccccc1)c1ccccc1", "note": "(stereo not given)", "cell viability activity": -64.5}, {"smiles": "FC(F)c1nc2ccccc2n1-c1nc(N2CCOCC2)nc(N2CCOCC2)n1", "cell viability activity": -33}, {"smiles": "CN[C@H]1CN(c2ccc3c(=O)c(C(=O)O)cn(-c4nccs4)c3n2)C[C@@H]1OC", "cell viability activity": -60.3}, {"smiles": "CCCS(=O)(=O)Nc1ccc(F)c(C(=O)c2c[nH]c3ncc(Cl)cc23)c1F", "cell viability activity": -46.8}, {"smiles": "O=C1NC(=O)[C@@H](c2cn3c4c(cccc24)CCC3)[C@@H]1c1c[nH]c2ccccc12", "cell viability activity": -50.8}, {"smiles": "CC(C)Nc1cc(-c2c[nH]c(C(=O)N[C@H](CO)c3cccc(Cl)c3)c2)c(Cl)cn1", "cell viability activity": -71.1}, {"smiles": "O=P(O)(O)C(O)(Cn1ccnc1)P(=O)(O)O", "cell viability activity": -39.2}, {"smiles": "CCN(CC)C(=S)SSC(=S)N(CC)CC", "cell viability activity": -79.2}]}]}
